# SNCA expr inhib = Primary qHTS assay for inhibitors of alpha-synuclein gene (SNCA) expression; HEK-293 SNCA-luciferase knock-in, luminescence, 24 h; Potency, µM (titrated, usually from 57.2 µM), for the others: top-dose activity change, negative = inhibition, usual class: inhibitors; actives 0.17% (n = 140,000); AID 1671194, 2021;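 also: plate controls were DMSO cells for no effect and cell-free wells for full effect; nearly all actives have a fitted effect of over 45% in size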
# Luciferase inh = Firefly luciferase inhibition profiling of diverse chemical library using quantitative high-throughput screening; purified P. pyralis luciferase, luminescence, biochemical; Potency, µM (doses to about 115 µM), usual class: inhibitors; actives 2.5% (n = 76,000); AID 1347043, 2019; also: nearly all actives have a fitted effect of over 65% in size
# Target sequence (P08659 whole entry, looked up): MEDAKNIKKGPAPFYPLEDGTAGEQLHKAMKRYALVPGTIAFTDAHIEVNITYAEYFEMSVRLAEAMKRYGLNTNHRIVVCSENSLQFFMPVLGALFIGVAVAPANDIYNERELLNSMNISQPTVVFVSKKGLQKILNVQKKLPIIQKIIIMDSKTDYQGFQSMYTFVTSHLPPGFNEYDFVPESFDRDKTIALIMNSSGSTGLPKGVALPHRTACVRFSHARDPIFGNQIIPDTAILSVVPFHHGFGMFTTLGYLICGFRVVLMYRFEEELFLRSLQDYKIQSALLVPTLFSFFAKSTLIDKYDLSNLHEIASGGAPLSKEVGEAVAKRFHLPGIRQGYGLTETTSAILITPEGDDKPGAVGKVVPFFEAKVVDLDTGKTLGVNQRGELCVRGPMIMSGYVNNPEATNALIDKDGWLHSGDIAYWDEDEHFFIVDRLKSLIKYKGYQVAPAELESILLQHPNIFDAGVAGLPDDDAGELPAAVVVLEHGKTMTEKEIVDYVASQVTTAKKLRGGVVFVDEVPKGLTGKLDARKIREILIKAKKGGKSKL
#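 Purified P. pyralis luciferase (10nM final) in 50mM Tris acetate pH 7.5, 10mM Mg acetate, 0.01% Tween-20, 0.05% BSA with 10uM D-luciferin and 10uM ATP. Compounds titrated qHTS. Luminescence imaged on CCD.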
# SNCA viab count = GF-AFC viability counterscreen for inhibitors of alpha-synuclein gene (SNCA) expression | actives 0.12% (n = 150,000) | Potency, µM (highest dose often 57.1 µM), inactives show at the top dose activity change, negative = cytotoxicity, hits mostly cytotoxic | HEK-293-SNCA-luc viability, GF-AFC fluorescence, 24 h;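 also: 0% = DMSO-treated cells and -100% = medium-only wells without cells; nearly all actives have a fitted effect of over 30% in size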
#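 HEK-293-SNCA-luc cells (1500/well) plated 24 h, then exposed 24 h to a dilution series; GF-AFC added 30 min at 37C, fluorescence 405/540 nm; normalised to medium-only and DMSO wells, Hill fit.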
# hNpr1 antagonist = Natriuretic polypeptide receptor (hNpr1) antagonism - Primary qHTS. Atrial natriuretic peptide receptor 1 (Homo sapiens), P16066. HEK293 hNpr1 GloSensor cGMP, ANP-stimulated luminescence. Potency, µM (titrated, usually from 46.3 µM), for the others: top-dose activity change, negative = inhibition, actives largely listed as inhibitors. actives 1.6% (n = 76,000); calls by dose curve; also: nearly all actives have a fitted effect of over 60% in size
#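 Compound pre-incubated 30 min at room temperature on GloSensor-loaded HEK293 cells stably carrying hNpr1 and the pGS-40F cGMP biosensor. Stimulation uses hNppA at 0.1 nM final; luminescence is taken at baseline and 20 min post-agonist.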
# 3T3 cytotox = Cytotoxic Profiling in NIH 3T3 Cell Line of Diverse Libraries Using Quantitative High-Throughput Screening; NIH 3T3 viability, CellTiter-Glo ATP luminescence, 48-72 h; AID 1345082, 2018; Potency, µM (doses to about 96.7 µM), without a hit: at the highest dose activity change, negative = cytotoxicity, most hits filed as inhibitors; actives 4.3% (n = 94,000); also: nearly all actives have a fitted effect of over 55% in size
#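 NIH 3T3 cells at 400 cells/well received 23 nL of compound by pintool and were incubated 48 or 72 h at 37 °C. Viability was read as ATP-coupled CellTiter-Glo luminescence.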
# HEK293 tox = Cytotoxic Profiling in HEK 293 Cell Line of Diverse Libraries Using Quantitative High-Throughput Screening; actives 6.6% (n = 94,000); AID 1345083, 2018; Potency, µM (doses to about 115 µM), inactives show at the highest dose activity change, negative = cytotoxicity, usual class: inhibitors; HEK 293 viability, ATP luminescence (CellTiter-Glo), 48-72 h; also: nearly all actives have a fitted effect of over 60% in size
#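 Viability of HEK 293 cells, plated at 250 cells/well, was judged by cellular ATP after compound treatment for 48 or 72 hr. Luminescence was imaged 10 min after CellTiter-Glo addition at room temperature.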
# * hit, by the source's call; i = inactive; ? = inconclusive; · = no result given; ! = a repeat was not active; [ ] = remark or other dose. Compounds with a hit are over-represented: about 7.2% of the library has one in this group of screens. Unless noted, calls follow the shape of the dose curve; as a rule, active = well fitted curve in the direction sought with a large enough effect; inconclusive = small, poorly fitted or top-dose-only effect, or another doubt; inactive = no such curve, though single readings can be large; an effect the other way counts as inactive or inconclusive. Unless noted, % is scaled to controls: 0 for no effect and ±100 for the full control effect; potency is read from the fitted curve at half-maximal effect.
SMILES,SNCA expr inhib,Luciferase inh,SNCA viab count,hNpr1 antagonist,3T3 cytotox,HEK293 tox
COC(=O)[C@@H]1Cc2c([nH]c3ccccc23)[C@H]2C[C@H](NCCc3cnc[nH]3)C[C@@H](c3ccccc3F)N21,?,i,?,-20.8%,?,22.4µM*
COc1cccc(CN2CC[C@H](c3nc4ccccc4s3)C2)c1,112.4%[87.6 µM],25.1µM*,0.3%[87.6 µM],-29.7%[70.6 µM],?,100µM*
C=CCN(CC=C)Cc1nnc2cc(-c3nc(-c4ccccc4)no3)ccn12,65.4%,i,-6.2%,-4.7%,-0.1%,?
O=C(Nc1ccc(Cl)cc1Cl)c1cn2c(n1)CN(C(=O)c1ccccc1F)CC2,?,·,-15.0%,·,?,?
COc1ccc(OCC(=O)Nc2ncc(-c3ccc(OC)nc3)c3c2OCC3)cc1,-3.8%[87.6 µM],i,-9.0%[87.6 µM],5.4%[70.6 µM],-12.7%[138 µM],?
NC(=O)c1ccc(-c2nc3c([nH]2)CN(c2ncnc4ccsc24)CC3)cc1,5.2%,i,-12.7%,-16.3%,-10.1%,31.6µM*
O=C(c1cccc(Cl)c1)N1CCN(Cc2ccccc2-c2cccnc2)CC1,-10.3%,·,-2.2%[12.5 µM],·,?,?
O=C(c1ccsc1)N1CC(Oc2ccc(-c3nc(-c4ccccc4)no3)cc2)C1,28.5%,28.2µM*,-7.6%,1.7%,-4.6%,-29.6%
COc1ccc(-c2cc3c(cn2)CN(CCc2ccccc2)CCN3)cc1OC,88.3%[87.6 µM],70.8µM*,?,-19.1%[70.6 µM],39.8µM*,63.1µM*
CCC(C(=O)NCCn1ccn2nc(-c3cccc(OC)c3)cc2c1=O)c1ccccc1 (stereo unspecified),13.2%,14.1µM*,-18.7%,?,?,?
Cc1cc2nc3n(c(=O)c2n1CC(=O)Nc1cccc(C(F)(F)F)c1)CCCCC3,?,i,-3.5%,-23.0%,-12.3%,?
COc1ccccc1-c1cccc(C(=O)N2CCN(C(=O)c3ccc(C)cc3)CC2)c1,15.1%,·,2.1%[12.5 µM],·,?,39.8µM*
Cn1c(C(=O)N2CCNc3cnc(Nc4cccc(C(F)(F)F)c4)nc3C2)cc2ccccc21,?,i,?,-30.0%,39.8µM*,39.8µM*
CC(C)C(O)C1CCN(c2nccc(-c3cc(C(=O)O)ccn3)n2)CC1 (stereo unspecified),-27.4%,50.1µM*,-5.7%,0.2%,-11.4%,-18.1%
CC(C)c1nc2c(c(-c3ccc(O)cc3)n1)CN(Cc1ccc(C(F)(F)F)cc1)CC2,-21.8%,i,5.7%,2.3%,?,39.8µM*
Cn1c(Cn2cccn2)nnc1C1CCCN(C(=O)Cc2cccnc2)C1 (stereo unspecified),0.7%,i,2.2%,1.0%,-17.0%,-4.8%
CC(C)NC(=O)N1CCN(c2nccc(Nc3ccccc3F)n2)CC1,-11.4%,·,-4.9%[12.5 µM],·,?,25.1µM*
COc1ccc(-c2noc(-c3ccc(N4C[C@H]5CC[C@H]4C5)nc3)n2)cc1,31.8%,25.1µM*,-1.9%,?,-22.2%,?
Cc1ccc(CNC(=O)c2ccc3c(c2)CN(CC2=Cc4ccccc4OC2)CCO3)cc1,?,i,-17.7%,?,?,28.2µM*
O=C(CCCc1cn[nH]c1)N1CCCC(CCc2c(F)cccc2F)C1 (stereo unspecified),-20.7%,i,-0.5%,-20.7%,?,50.1µM*
COc1cccc(-n2nc(C(=O)O)cc2-c2ccc(C3CCCCC3)c(Cl)c2)c1,·,·,-14.6%,·,·,·
Cc1ccc(NC(=O)Cn2c(=O)n(-c3ccccc3)c(=O)c3c2cc(C)n3C)cc1,-4.7%,i,-19.6%,3.3%,22.4µM*,39.8µM*
O=C(NC1CCCCC1)c1cc(-c2ccc(F)cc2)c2nncn2n1,-2.7%,·,9.3%,·,?,-8.2%

# Compound activity from PubChem BioAssay.
